The values below come from PubChem BioAssay AID2284200 (EPA ToxCast).

SMILES strings stand for the structures. The source made the active and inactive calls. Rule for the calls: active = hit-call score of the fitted dose curve at least 0.9, where 1 is the maximum; inactive = score below 0.9.

The nature of the assay: ERF_TW_NR_rI2: Eurofins (ERF) Radioligand Binding LeadHunter Assay for rat Imidazoline I2 Central Antagonism. The method, then: ERF_TW_NR_rI2 is a biochemical, single-readout assay that uses extracted gene-proteins in a cell-free assay. Measurements were taken 0.5 hour after chemical dosing in a 96-well plate. See Imidazoline I2, Central Rat Binding (Antagonist Radioligand) Assay, Panlabs.ERF_TW_NR_rI2 is an assay component calculated from the ERF_TW_NR_rI2 assay. It is designed to measure radioligand binding using a type of binding reporter as detected by scintillation counting with radiometry technology.Data from the assay component ERF_TW_NR_rI2 was analyzed at the assay endpoint, ERF_TW_NR_rI2, in the positive analysis fitting direction relative to DMSO as the negative control and baseline of activity. Using a type of binding reporter, loss-of-signal activity can be used to understand changes in radioligand binding as they relate to gene NISCH (homolog). To generalize the intended target to other relatable targets, this assay endpoint is annotated to the oxidoreductase intended target family, where the subfamily is imidazoline receptor.
Brains (except cerebella) of male Wistar derived rats weighing 175 +/- 25 g are used to prepare imidazoline I2 receptors in modified Tris-HCl buffer pH 7.4. A 15 mg aliquot is incubated with 2 nM [3H] Idazoxan for 30 minutes at 25C. […] Membranes are filtered and washed, the filters are then counted to determine [3H] […]
As for `COc1cc(CCC(=O)CC(=O)CCc2ccc(O)c(OC)c2)ccc1O`, the outcome was inactive.
